# KB-V1 cytotox: KB-V1 MDR subline cytotoxicity; KB-V1 MDR cells viability, CellTiter-Glo, 72 h; Potency, µM (doses to about 46.1 µM), hits mostly cytotoxic; 400,000 tested, 3.4% active; also: nearly all actives have a fitted effect of over 60% in size
#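 KB-V1, DMEM (no phenol red) + 10% FBS; cpd pin-transferred, titration series; 72 h, 37 degrees C; CellTiter-Glo, luminescence. Data normalized, curve-fit.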
# HT1080 IDH1KD tx: toxicity to HT-1080 IDH1 knockdown cells (counter line). HT-1080 IDH1 knockdown viability, ATP luminescence, 48 h. Potency, µM (highest dose often 46.1 µM), hits mostly cytotoxic. 360,000 tested, 2% active. AID 686971
#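 Viability of IDH1-knockdown HT-1080 fibrosarcoma cells was assessed by CellTiter-Glo after 48 h at 37 °C with titrated compound; concentration-effect curves were classified by fit quality and response size.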
# KB-3-1 tox: kills parental KB-3-1 adenocarcinoma cells; KB-3-1 viability, CellTiter-Glo ATP luminescence, 72 h; Potency, µM (doses to about 46.1 µM), actives largely listed as cytotoxic; 400,000 tested, 1.4% active; also: nearly all actives have a fitted effect of over 60% in size
#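 72 h, 37 °C compound treatment of KB-3-1 parental cells; CellTiter-Glo added, 10 min, luminescence read. Data corrected against DMSO-only plates and normalized before curve fitting.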
# HT1080-NT tox: kills 2HG-producing HT-1080-NT fibrosarcoma cells. 360,000 tested, 1.6% active. HT-1080-NT fibrosarcoma viability, CellTiter-Glo ATP luminescence, 48 h. Potency, µM (top dose mostly 46.1 µM), hits mostly cytotoxic;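 also: NT is the 2HG producing partner of a matched IDH1 knockdown line; nearly all actives have a fitted effect of over 55% in size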
#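 A 48-hour cytotoxicity screen used HT-1080-NT cells plated 2 hours before compound delivery. ATP-based CellTiter-Glo luminescence measured viability, normalized to DMSO and no-cell controls.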
# DT40 TDP1 no CPT: qHTS for Inhibitors of human tyrosyl-DNA phosphodiesterase 1 (TDP1): qHTS in cells in absence of CPT | DT40 Tdp1-/- hTDP1 cells, no CPT, ATP luminescence, 48 h | Potency, µM (doses to about 46.2 µM), actives largely listed as inhibitors | 420,000 tested, 15% active | AID 686978, 2013; also: nearly all actives have a fitted effect of over 55% in size
#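 Camptothecin absent (DMSO only). Human TDP1-complemented DT40 knockout cells, 400 cells/well, 37 °C for minimum 48 hr; ATP measured via CellTiter-Glo, 30 min dark incubation, luminescence.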
# TDP1 cell CPT: growth inhibition of DT40 Tdp1-/-;hTDP1 cells with camptothecin (screen for TDP1 inhibitors). chicken DT40 Tdp1-/-;hTDP1 cells + 20 nM CPT, ATP luminescence, 48 h. Potency, µM (top dose mostly 46.2 µM), hits mostly inhibitors. 420,000 tested, 12% active. AID 686979; also: nearly all actives have a fitted effect of over 55% in size
#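 Chicken DT40 Tdp1-/- cells stably complemented with human TDP1 were seeded at 400 cells/well in medium containing 20 nM camptothecin, exposed to pin-transferred compounds, and grown at 37 °C for at least 48 hr. Viability was read as ATP luminescence.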
# Hits are given with their value; i = inactive; ? = inconclusive; nt = no result given; ! = repeats disagree; [ ] = remark or other dose. Only some compounds are listed: those with a hit (about 19% of all), similar ones and a draw of the others. Calls follow the shape of the dose curve; as a rule, active = well fitted curve in the direction sought with a large enough effect; inconclusive = small, poorly fitted or top-dose-only effect, or another doubt; inactive = no such curve, though single readings can be large; an effect the other way counts as inactive or inconclusive.
SMILES,KB-V1 cytotox,HT1080 IDH1KD tx,KB-3-1 tox,HT1080-NT tox,DT40 TDP1 no CPT,TDP1 cell CPT
Cc1ccc(-c2nc3nc(C)cc(N4CCN(c5cccc(C)c5)C(C)C4)n3n2)cc1 (stereo not given),i,nt,i,nt,?,i
Cc1noc2ncnc(N3CCCC(C(=O)NC(C)C)C3)c12 (stereo not given),i,nt,i,nt,?,i
COc1cc2c(cc1OC)CN(C(=O)C(C)(C)C)CC2,?,i,i,i,i,i
CCn1cc(S(=O)(=O)c2cc(C)cc(C)c2)c(=O)c2cc(F)c(N3CCCCC3)cc21,nt,nt,nt,nt,20.6µM,?
CCOC(=O)c1ccc(NC(=O)CC2C(=O)N(c3cccc(OC)c3)C(=O)N2Cc2cccnc2)cc1 (stereo not given),nt,nt,nt,nt,21µM,13µM
CN(Cc1cn(Cc2cccc(C(F)(F)F)c2)nn1)C1CN(Cc2cn(Cc3cccc(C(F)(F)F)c3)nn2)S(=O)(=O)C1 (stereo not given),?,i,i,i,13µM,13µM
Clc1ccc2nc(C3CCCCC3)c(Cc3ccsc3)n2c1,?,i,?,i,?,23µM
CC1(C)S[C@@H]2C(C(=O)OCc3ccccc3)NC(=O)N2C1C(=O)OCc1ccccc1 (stereo not given in full),i,i,i,i,i,i
Cc1ccc(-c2ccc(CN3C(C)C(=O)N(Cc4cn(Cc5ccco5)nn4)CCS3(=O)=O)cc2)c(C)c1 (stereo not given),i,?,i,?,?,?
CC1(c2ccccc2)NC(=O)N(CC(=O)Nc2ccccc2C(=O)NC2CC2)C1=O (stereo not given),i,i,?,i,i,i
COc1cc(CN2CCCC(N3CCN(c4ccc(F)cc4)CC3)C2)ccc1F (stereo not given),i,i,i,i,?,21µM
CCN(CC)C(=O)Cn1cc(C(=O)C(=O)NCCc2c[nH]c3ccccc23)c2ccccc21,i,i,i,i,i,i
CC1(C)OC(=O)C2(Cc3ccccc3N3CCC(c4ccccc4)CC32)C(=O)O1 (stereo not given),i,nt,i,nt,i,i
CSc1ncc(Cl)c(C(=O)Nc2ccc(C)c(C)c2)n1,i,i,i,i,i,i
CCn1c(SC)nc2cc(S(=O)(=O)N3CCCCC3)ccc21,i,?,21µM,i,i,1.6µM
CCOC(=O)c1[nH]c(C)c(CCC(=O)Nc2cccc(C(F)(F)F)c2)c1C,i,nt,i,nt,?,?
Cc1ccc2nc(-c3ccc(C)c(NC(=O)COc4ccc(Cl)cc4)c3)oc2c1,i,nt,i,nt,?,?
CCOc1ccccc1NC(=S)N1CCN(c2nc(-c3ccc(F)cc3)cs2)CC1,i,i,i,?,14.6µM,20.6µM
C/C(=N\NC(=S)NC1CCCCC1)c1ccc(O)cc1,?,i,16.4µM,i,16.4µM,?
CCOc1ccc(S(=O)(=O)N2CCN(c3nc(-c4ccccc4)nc4ccccc34)CC2)cc1OCC,i,nt,i,nt,?,?
CN(C)c1ccc(-c2nc3ccc(Cl)cn3c2Nc2ccc3c(c2)OCCO3)cc1,i,nt,i,nt,14.6µM,?
Cc1ccn(CCC(=O)NC2CCCc3c2cnn3-c2cccc(C)c2C)n1 (stereo not given),i,i,?,i,i,?
CCCCOc1cc(C(=O)NCCN(CC)CC)c2ccccc2n1,?,?,i,?,7.31µM,20.6µM!
CC1CCCC(C)N1C(=O)COC(=O)c1n[nH]c(=O)c2ccccc12 (stereo not given),i,i,i,i,i,i
COc1ccc(C(=O)Nc2ccc(N3CCOCC3)cc2)cc1S(=O)(=O)N1CCCC1,i,i,i,i,i,i
SMILES,KB-V1 cytotox,HT1080 IDH1KD tx,KB-3-1 tox,HT1080-NT tox,DT40 TDP1 no CPT,TDP1 cell CPT
Cc1nnc2n1N=C(c1ccc(F)cc1F)CS2,i,i,i,i,i,i
COc1ccc2nc(SCC(=O)NC3(C#N)CCCCC3)[nH]c2c1,i,i,i,i,i,i
CCN(CC)c1nc(C#N)nc(N2CCOCC2)n1,?,nt,i,nt,10µM,10µM
N#Cc1c(-c2cccs2)cc(-c2ccccn2)nc1N,?,?,i,?,5.8µM,5.8µM
CC(=O)c1nc2ccccc2n1S(=O)(=O)c1ccc(Cl)cc1,i,i,i,i,i,i
COc1ccc(Br)cc1Cn1nnc(C(=O)Nc2cccc(SC)c2)c1N,i,nt,i,nt,23.1µM,16.4µM
CCCCCCCCNC(C)C(O)c1ccc(SC(C)C)cc1 (stereo not given),16µM,?,i,23µM,16µM,18µM
CCCCN1C(=O)CN(C2CCCCCC2)C(=O)C1c1ccc(OCCC)c(OC)c1 (stereo not given),nt,nt,nt,nt,?,12µM
Cc1ccc2[nH]c(CCN(C)C)c(CN3CCOCC3)c2c1,?,i,i,i,?,21µM
COc1ccc(OCC(=O)OCc2cc(=O)n3cc(C)sc3n2)cc1,i,nt,i,nt,i,i
Cc1ccc2nc(SCC(=O)NC3CC3)[nH]c2c1,i,i,i,i,i,i
FC(F)(F)c1ccccc1NC(=S)NN=C1CCCCCC1,?,18.4µM,?,13µM,?,?
COc1ccccc1N(CC(=O)Nc1ccc2c(c1)OCCO2)S(=O)(=O)c1ccc(C)cc1,?,i,?,i,9.2µM,?
Cc1cccc(C)c1-n1ncc(C(=O)N2CCN(c3ncccn3)CC2)c1C1CCN(C(=O)OC(C)(C)C)CC1,i,nt,i,nt,?,?
Cc1ccc2oc(C(=O)N(Cc3ccncc3)CC3CCCO3)c(C)c2c1 (stereo not given),?,i,i,i,?,?
CC(NS(=O)(=O)c1ccccc1)C(c1cccs1)N1CCN(C)CC1 (stereo not given),i,i,i,i,i,i
CCS(=O)(=O)c1nc(S(=O)(=O)c2ccc(C)cc2)c(NCCCOC)s1,i,nt,i,nt,?,i
CN(Cc1ccccc1)C(=O)c1cc2ccccc2o1,i,i,i,i,i,i
COc1ccccc1CCNC(=O)C(=O)NCCC1CCCCN1S(=O)(=O)c1ccccc1 (stereo not given),i,i,i,i,16.4µM,?
Cc1ccc(S(=O)(=O)N(Cc2ccccc2)Cc2ccco2)cc1,i,i,i,i,?,9.2µM
S=c1cn[nH]c2ccccc12,i,i,i,i,i,i
Cc1ccc(S(=O)(=O)NC2CC(C)(C)N(O)C(C)(C)C2)cc1,?,i,i,i,20.6µM,?
CC1(C)NC(=O)N(CCCCOc2ccc3ccccc3c2Cl)C1=O,21µM,10µM,?,?,i,?
